# About 79,000 compounds went through this panel and 15% of them were active in at least one assay; those are over-represented in the sample as a whole. A number with no mark means an inactive call. The source made the active and inactive calls. Cut-off read from the data, not from the text of the source: active = growth inhibition above about 70%; inactive = the rest.
# Columns and labels:
# [1] = NCI Yeast Anticancer Drug Screen. Data for the rad50 strain (AID 155);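 note: 0% = growth of vehicle-only cultures of the same strain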; conditions: S. cerevisiae rad50 strain growth inhibition, active compounds read high
# Outline: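 Relative growth inhibition (compound vs vehicle) was measured in yeast with a defined repair-gene alteration.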
# [2] = NCI Yeast Anticancer Drug Screen. Data for the mec2-1 strain (AID 157); conditions: S. cerevisiae mec2-1 strain, active compounds read high
# Outline: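 Compounds were applied to mec2-1 yeast cells. Their growth was then compared with that of vehicle-treated cultures to give growth inhibition.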
# [3] = NCI Yeast Anticancer Drug Screen. Data for the sgs1 mgt1 strain (AID 161);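 note: 0% = growth of cultures given vehicle only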; conditions: S. cerevisiae sgs1 mgt1 strain, active compounds read high
# Outline: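 Growth of a repair-deficient yeast mutant was monitored after compound treatment and expressed as inhibition relative to vehicle-treated cultures.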
# [4] = NCI Yeast Anticancer Drug Screen. Data for the cln2 rad14 strain (AID 165);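 note: 0% = growth equal to vehicle treated cultures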; conditions: S. cerevisiae cln2 rad14 strain, active compounds read high
# Outline: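 Strain: cln2 rad14 yeast, altered in cell cycle control and DNA damage repair. Read-out: growth inhibition vs vehicle.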
# [5] = NCI Yeast Anticancer Drug Screen. Data for the bub3 strain (AID 167); conditions: S. cerevisiae bub3 mutant strain, active compounds read high
# Outline: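 Screening used yeast with an engineered genetic alteration affecting cell cycle control. Compound-exposed cultures were compared with vehicle cultures, and reduced growth was taken as inhibition.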
# [6] = NCI Yeast Anticancer Drug Screen. Data for the mlh1 rad18 strain (AID 175); conditions: S. cerevisiae mlh1 rad18 strain growth inhibition, active compounds read high
# Outline: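 A repair-deficient yeast strain is exposed to test compound, and growth is scored relative to vehicle-treated controls.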
# [7] = at 5.0 µM (retest, dose inferred, filed as 0.5)
# [8] = at 50.0 µM (retest, dose inferred, filed as 5.0)
structure (smiles),measurement,setting,value
CCOC(=O)C(=CN1CCNC1=S)C(=O)OCC,growth inhibition,[1]; at 50.0 µM unless noted,-30.6%
same,growth inhibition,[2]; at 50.0 µM unless noted,-33.6%
same,growth inhibition,[3]; at 50.0 µM unless noted,-25.6%
same,growth inhibition,[4]; at 50.0 µM unless noted,-1.6%
same,growth inhibition,[5]; at 50.0 µM unless noted,-15.8%
COc1ccc(/C=C(\C(=O)OCC(C)C)c2ccc(OC)c(OC)c2)cc1OC,growth inhibition,[1]; at 50.0 µM unless noted,2.6%
same,growth inhibition,[2]; at 50.0 µM unless noted,-17.1%
same,growth inhibition,[3]; at 50.0 µM unless noted,8.5%
same,growth inhibition,[4]; at 50.0 µM unless noted,-6.15%
same,growth inhibition,[5]; at 50.0 µM unless noted,-7.2%
C/C(=N\NC(=S)N1CCN(c2ccccn2)CC1)c1cccc(C)n1,growth inhibition,[1]; at 50.0 µM unless noted,90.3% (active)
same,growth inhibition,[2]; at 50.0 µM unless noted,92.7% (active)
same,growth inhibition,[3]; at 50.0 µM unless noted,91.8% (active)
same,growth inhibition,[4]; at 50.0 µM unless noted,91.3% (active)
Oc1ccc(Cc2ccccc2Cl)c(O)c1,growth inhibition,[1]; [7],1%
same,growth inhibition,[1]; [8],99% (active)
same,growth inhibition,[2]; [7],-4%
same,growth inhibition,[2]; [8],99% (active)
same,growth inhibition,[3]; [7],-3%
same,growth inhibition,[3]; [8],99% (active)
same,growth inhibition,[4]; [7],1%
same,growth inhibition,[4]; [8],98% (active)
same,growth inhibition,[5]; [7],-1%
same,growth inhibition,[5]; [8],99% (active)
same,growth inhibition,[6]; [7],-22%
same,growth inhibition,[6]; [8],98% (active)
COc1ccc(Nc2ccc3ccccc3c2)cc1,growth inhibition,[1]; [7],6%
same,growth inhibition,[1]; [8],0%
same,growth inhibition,[2]; [7],-2%
same,growth inhibition,[2]; [8],-1%
same,growth inhibition,[3]; [7],-66%
same,growth inhibition,[3]; [8],50%
same,growth inhibition,[4]; [7],-4%
same,growth inhibition,[4]; [8],-17%
same,growth inhibition,[5]; [7],3%
same,growth inhibition,[5]; [8],72% (active)
same,growth inhibition,[6]; [7],-31%
same,growth inhibition,[6]; [8],-7%
C/C(N=NC(=S)N1CC2CCC(CC2)C1)=C1\C=CC=CN1O,growth inhibition,[1]; at 50.0 µM unless noted,80.3% (active)
same,growth inhibition,[2]; at 50.0 µM unless noted,85.7% (active)
same,growth inhibition,[3]; at 50.0 µM unless noted,82.2% (active)
same,growth inhibition,[4]; at 50.0 µM unless noted,69.5%
O=C(O)CCc1cnc[nH]1,growth inhibition,[1]; at 50.0 µM unless noted,-0.7%
same,growth inhibition,[2]; at 50.0 µM unless noted,-1.8%
same,growth inhibition,[3]; at 50.0 µM unless noted,1.2%
same,growth inhibition,[4]; at 50.0 µM unless noted,22.5%
same,growth inhibition,[5]; at 50.0 µM unless noted,14.6%
N#CC(C#N)N=Nc1ccc(Cl)cc1,growth inhibition,[1]; [7],26%
same,growth inhibition,[1]; [8],83% (active)
same,growth inhibition,[2]; [7],18%
same,growth inhibition,[2]; [8],73% (active)
same,growth inhibition,[3]; [7],24%
same,growth inhibition,[3]; [8],93% (active)
same,growth inhibition,[4]; [7],1%
same,growth inhibition,[4]; [8],73% (active)
same,growth inhibition,[5]; [7],9%
same,growth inhibition,[5]; [8],72% (active)
same,growth inhibition,[6]; [7],-1%
same,growth inhibition,[6]; [8],87% (active)
CCCCCC=C(c1cc(Cl)c(OC)c(C(N)=O)c1)c1cc(Cl)c(OC)c(C(N)=O)c1,growth inhibition,[1]; at 50.0 µM unless noted,-20.1%
same,growth inhibition,[2]; at 50.0 µM unless noted,-9.35%
same,growth inhibition,[3]; at 50.0 µM unless noted,-12.4%
same,growth inhibition,[4]; at 50.0 µM unless noted,-92.9%
same,growth inhibition,[5]; at 50.0 µM unless noted,5.5%
O=C(OCc1ccccc1)ON1C(=O)C2C3C=CC(C3)C2C1=O (stereo not given),growth inhibition,[1]; at 50.0 µM unless noted,-26.4%
same,growth inhibition,[2]; at 50.0 µM unless noted,-54.2%
same,growth inhibition,[3]; at 50.0 µM unless noted,12.5%
same,growth inhibition,[4]; at 50.0 µM unless noted,-9.1%
same,growth inhibition,[5]; at 50.0 µM unless noted,-19%
O=c1[nH]c(/C=C/c2ccccc2)c([N+](=O)[O-])c(=O)[nH]1,growth inhibition,[1]; at 50.0 µM unless noted,-7%
same,growth inhibition,[2]; at 50.0 µM unless noted,2.9%
same,growth inhibition,[3]; at 50.0 µM unless noted,-12.7%
same,growth inhibition,[4]; at 50.0 µM unless noted,-19.6%
same,growth inhibition,[5]; at 50.0 µM unless noted,26.6%
CCCCOC(=O)/C=C\C(=O)NC(N)=O,growth inhibition,[1]; [7],4%
same,growth inhibition,[1]; [8],9%
same,growth inhibition,[2]; [7],-1%
same,growth inhibition,[2]; [8],7%
same,growth inhibition,[3]; [7],5%
same,growth inhibition,[3]; [8],18%
same,growth inhibition,[4]; [7],-3%
same,growth inhibition,[4]; [8],1%
same,growth inhibition,[5]; [7],0%
same,growth inhibition,[5]; [8],6%
same,growth inhibition,[6]; [7],-21%
same,growth inhibition,[6]; [8],18%
O=C1C=CC(=Nc2ccc3c(c2)-c2ccccc2C3)O1,growth inhibition,[1]; at 50.0 µM unless noted,3.2%
same,growth inhibition,[2]; at 50.0 µM unless noted,21%
same,growth inhibition,[3]; at 50.0 µM unless noted,5.05%
same,growth inhibition,[4]; at 50.0 µM unless noted,-9.9%
same,growth inhibition,[5]; at 50.0 µM unless noted,1.35%
N#C/C(=C\c1ccc(Cl)cc1Cl)C(=O)N/N=C/c1ccc(Cl)cc1Cl,growth inhibition,[1]; at 50.0 µM unless noted,62.8%
same,growth inhibition,[2]; at 50.0 µM unless noted,37.8%
same,growth inhibition,[3]; at 50.0 µM unless noted,27.8%
same,growth inhibition,[4]; at 50.0 µM unless noted,58.2%
same,growth inhibition,[5]; at 50.0 µM unless noted,98% (active)
CC(=O)OC1CCC2(C)C(CCC3C2C(=O)C(OC(C)=O)C2(C)C3CC3OC4(CCC(C)CO4)C(C)C32)C1 (stereo not given),growth inhibition,[1]; at 50.0 µM unless noted,-10.5%
same,growth inhibition,[2]; at 50.0 µM unless noted,-19.9%
same,growth inhibition,[3]; at 50.0 µM unless noted,-11.2%
same,growth inhibition,[4]; at 50.0 µM unless noted,3.6%
same,growth inhibition,[5]; at 50.0 µM unless noted,-23.9%
CCCCNc1ccc(Nc2ccccc2)cc1,growth inhibition,[1]; [7],1%
same,growth inhibition,[1]; [8],95% (active)
same,growth inhibition,[2]; [7],1%
same,growth inhibition,[2]; [8],96% (active)
same,growth inhibition,[3]; [7],14%
same,growth inhibition,[3]; [8],97% (active)
same,growth inhibition,[4]; [7],1%
same,growth inhibition,[4]; [8],87% (active)
same,growth inhibition,[5]; [7],2%
same,growth inhibition,[5]; [8],97% (active)
same,growth inhibition,[6]; [7],-40%
same,growth inhibition,[6]; [8],94% (active)
O=C(O)/C=C\C(=O)Nc1cccc2ccccc12,growth inhibition,[1]; [7],4%
same,growth inhibition,[1]; [8],60%
same,growth inhibition,[2]; [7],-1%
same,growth inhibition,[2]; [8],30%
same,growth inhibition,[3]; [7],7%
same,growth inhibition,[3]; [8],88% (active)
same,growth inhibition,[4]; [7],-1%
same,growth inhibition,[4]; [8],8%
same,growth inhibition,[5]; [7],-1%
same,growth inhibition,[5]; [8],42%
same,growth inhibition,[6]; [7],-35%
same,growth inhibition,[6]; [8],25%
O=Cc1c[nH]c2ccc(F)cc12,growth inhibition,[1]; at 50.0 µM unless noted,9.85%
same,growth inhibition,[2]; at 50.0 µM unless noted,-19.4%
same,growth inhibition,[3]; at 50.0 µM unless noted,20.6%
same,growth inhibition,[4]; at 50.0 µM unless noted,14.3%
same,growth inhibition,[5]; at 50.0 µM unless noted,19.9%

# From PubChem BioAssay (NCI)
